Inconclusive results are not listed. Active and inactive are the calls of the source. Calls follow the shape of the dose curve; as a rule, active = well fitted curve in the direction sought with a large enough effect; inconclusive = small, poorly fitted or top-dose-only effect, or another doubt; inactive = no such curve, though single readings can be large; an effect the other way counts as inactive or inconclusive.

Results on 8 molecules are retold here after PubChem BioAssay (NCATS).

Assay [1] can be described thus: qHTS of pediatric cancer cell lines to identify multiple opportunities for drug repurposing: Primary screen for BT-37 cells (AID 1347094). Also: potency is read from the fitted curve at half-maximal effect. In outline: (§1)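 Viability was measured as metabolically active cells after 48 hours of treatment, read by CellTiter-Glo luminescence. Compounds were tested at multiple final concentrations, giving concentration-response curves.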

A short description of assay [2]: qHTS of pediatric cancer cell lines to identify multiple opportunities for drug repurposing: Primary screen for U-2 OS cells (AID 1347096). Also: nearly all actives have a fitted effect of over 50% in size. Also: potency is read from the fitted curve at half-maximal effect. In outline: (§2)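 Cells (500-1,000/well) in growth media were settled 5 h at 37 degrees C, then given compounds for 48 h. Viability was read as CellTiter-Glo luminescence. Primary runs used MIPE at 11 points (0.78 nM-46 µM) and NPC at 8 points (0.59 nM-46 µM); follow-ups used 11 points.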

Assay [3] can be described thus: qHTS of pediatric cancer cell lines to identify multiple opportunities for drug repurposing: Primary screen for Saos-2 cells (AID 1347097). Also: nearly all actives have a fitted effect of over 40% in size. Also: potency is read from the fitted curve at half-maximal effect. In outline:
as §1
Background: Quantitative high-throughput screening tests each substance at several concentrations.

A short description of assay [4]: qHTS of pediatric cancer cell lines to identify multiple opportunities for drug repurposing: Primary screen for SK-N-SH cells (AID 1347098). Also: nearly all actives have a fitted effect of over 65% in size. Also: potency is read from the fitted curve at half-maximal effect. In outline: (§3)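 Cells (500-1,000/well) rested 5 h, then received compounds for 48 h; metabolically active cells were measured by CellTiter-Glo luminescence. Final concentrations spanned up to 46 µM (MIPE, 11-point) or 0.59 nM-46 µM (NPC, 8-point) in primary screens, 11-point in follow-ups.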

Assay [5] is described as follows: qHTS of pediatric cancer cell lines to identify multiple opportunities for drug repurposing: Primary screen for BT-12 cells (AID 1347101). Also: nearly all actives have a fitted effect of over 25% in size. Also: potency is read from the fitted curve at half-maximal effect. In outline: as §3
A short description of assay [6]: qHTS of pediatric cancer cell lines to identify multiple opportunities for drug repurposing: Primary screen for Rh18 cells (AID 1347102). Also: nearly all actives have a fitted effect of over 65% in size. Also: potency is read from the fitted curve at half-maximal effect. The method, boiled down:
as §2

Assay [7] can be described thus: qHTS of pediatric cancer cell lines to identify multiple opportunities for drug repurposing: Primary screen for OHS-50 cells (AID 1347103). Also: nearly all actives have a fitted effect of over 40% in size. Also: potency is read from the fitted curve at half-maximal effect. In outline: as §3
The nature of assay [8]: qHTS of pediatric cancer cell lines to identify multiple opportunities for drug repurposing: Primary screen for RD cells (AID 1347104). Also: nearly all actives have a fitted effect of over 55% in size. Also: potency is read from the fitted curve at half-maximal effect. In outline: as §1
A short description of assay [9]: qHTS of pediatric cancer cell lines to identify multiple opportunities for drug repurposing: Primary screen for MG 63 (6-TG R) cells (AID 1347105). Also: nearly all actives have a fitted effect of over 50% in size. Also: potency is read from the fitted curve at half-maximal effect. In outline: as §1
The nature of assay [10]: qHTS of pediatric cancer cell lines to identify multiple opportunities for drug repurposing: Primary screen for control Hh wild type fibroblast cells (AID 1347106).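 Also: series mostly up to about 46 µM; a drop in luminescence marks cytotoxicity and a rise apparent proliferation; nearly all actives have a fitted effect of over 55% in size.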 The method, boiled down: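 Viability after 48 h compound treatment at 37C, 500-1,000 cells/well, read as ATP luminescence with CellTiter-Glo. Primary screens used 11-point (MIPE, 0.78 nM-46 µM) or 8-point (NPC, 0.59 nM-46 µM) final concentrations; follow-up screens used 11-point dilutions.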

A short description of assay [11]: qHTS of pediatric cancer cell lines to identify multiple opportunities for drug repurposing: Primary screen for Rh30 cells (AID 1347107). Also: nearly all actives have a fitted effect of over 75% in size. Also: potency is read from the fitted curve at half-maximal effect. In outline:
as §2

Assay [12] is described as follows: qHTS of pediatric cancer cell lines to identify multiple opportunities for drug repurposing: Primary screen for Rh41 cells (AID 1347108). Also: nearly all actives have a fitted effect of over 70% in size. Also: potency is read from the fitted curve at half-maximal effect. In outline: as §1
Assay [13] is described as follows: qHTS of pediatric cancer cell lines to identify multiple opportunities for drug repurposing: Primary screen for NB1643 cells (AID 1347099). Also: potency is read from the fitted curve at half-maximal effect; nearly all actives have a fitted effect of over 50% in size. The method, boiled down: as §1
Assay [14] is described as follows: qHTS of pediatric cancer cell lines to identify multiple opportunities for drug repurposing: Primary screen for LAN-5 cells (AID 1347100). In outline: as §2
The nature of assay [15]: qHTS of pediatric cancer cell lines to identify multiple opportunities for drug repurposing: Confirmatory screen for A673 cells (AID 1347110).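 Also: potency is read from the fitted curve at half-maximal effect; cells exposed to compound for 48 h before the viability read; nearly all actives have a fitted effect of over 65% in size.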 The method, boiled down:
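qHTS titration format: primary MIPE 0.78 nM-46 µM (11 pts), NPC 0.59 nM-46 µM; confirmation 11 pts. 48 h, CTG luminescence.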

Assay [16] can be described thus: qHTS of pediatric cancer cell lines to identify multiple opportunities for drug repurposing: Confirmatory screen for SK-N-MC cells (AID 1347111).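 Also: potency is read from the fitted curve at half-maximal effect; cells exposed to compound for 48 h before the readout; nearly all actives have a fitted effect of over 70% in size.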 The method, boiled down: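 Metabolically active cells were quantified by ATP-dependent luminescence (CellTiter-Glo, 15 min at room temperature) following 48 h treatment. Cells had been plated at 500-1,000 per well and settled for 5 h beforehand.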

Assay [17] can be described thus: qHTS of pediatric cancer cell lines to identify multiple opportunities for drug repurposing: Confirmatory screen for BT-12 cells (AID 1347112). Also: potency is read from the fitted curve at half-maximal effect; nearly all actives have a fitted effect of over 55% in size. In outline:
as §2

Assay [18] in a line: qHTS of pediatric cancer cell lines to identify multiple opportunities for drug repurposing: Confirmatory screen for LAN-5 cells (AID 1347113). Also: potency is read from the fitted curve at half-maximal effect; nearly all actives have a fitted effect of over 65% in size. In outline:
as §2

As to `CC=CCC=CCCC(=O)[C@H]1O[C@@H]1C(N)=O`, the Potency result in [1], in assay [2], in assay [4], in [5], in [6] and in [7] was “inactive” throughout. The Potency result in [8], in [9], in assay [10], in assay [11] and in [12] was “inactive” throughout. Moreover, the Potency in assay [3] was 18.7 µM (active).

Turning to `CC1(C)Cc2c(sc(NC(=S)NC(=O)c3ccccc3)c2C(=O)O)CO1`, the Potency entry in assay [1], in assay [2], in assay [3], in [14], in [5] and in assay [6] was “inactive” each time. The Potency result in [7], in assay [9], in assay [10], in assay [11] and in assay [12] was “inactive” in each case. For the same molecule, the Potency in assay [13] is 5.26 µM (active); in assay [8] it was 33.2 µM (active).

Consider `CC(C)n1nc(-c2ccc3oc(N)nc3c2)c2c(N)ncnc21`, for which the Potency in [1] was 0.0043 µM (active); in [2], 148 nM (active); in assay [3], 0.935 µM (active); in assay [4], 21.5 µM (active); in assay [5], 306 nM (active); in assay [6], 235 nM (active). Moreover, the Potency in assay [7] is 1.2 nM (active); in [8], 0.0296 µM (active); in assay [9] it was 0.7 nM (active); in [11] it was 11.8 µM (active); in assay [12] it was 23.5 nM (active); in [15] it was 147 nM (active). Moreover, the values for the Potency in assay [16], in assay [17] and in [18] were 73.7 nM (active), 117 nM (active) and 131 nM (active), respectively.

Regarding `CC(C)(C)NC(=O)Nc1cccc(Nc2ncc(F)c(NC(C)(C)CO)n2)c1`, the Potency entry in assay [1], in assay [2], in [3], in assay [6], in assay [7] and in assay [8] was “inactive” in each case. The Potency entry in assay [9], in assay [10] and in assay [11] was “inactive” throughout.

With `C[C@]12CC[C@@H]3c4ccc(O)cc4CC[C@H]3[C@H]1C[C@@H](O)[C@H]2O`, the Potency result in assay [1], in assay [2], in [3], in assay [14], in assay [6] and in assay [7] was “inactive” each time. The Potency entry in assay [8], in [9], in assay [10] and in [11] was “inactive” each time.

On to `COc1cc(N2CCC(N3CCN(C)CC3)CC2)ccc1Nc1ncnc(Nc2ccccc2S(=O)(=O)C(C)C)n1`, for which the Potency was 15.3 µM (active) in assay [1], 27.1 µM (active) in assay [4], 5.26 µM (active) in assay [11] and 5260 nM (active) in assay [12]. Also, the Potency result in assay [2], in assay [3] and in assay [10] was “inactive” in each case.

For `CC(C)(C)c1cc(C(=O)O)c(NC(=O)Nc2ccc3[nH]ncc3c2)s1`, the Potency result in assay [1], in assay [2], in assay [4], in assay [5], in assay [6] and in [7] was “inactive” in each case. The Potency entry in assay [9] and in assay [10] was “inactive” throughout. Further, the Potency in assay [13] was 23.5 µM (active).

For the molecule `COC(=O)C1=CO[C@@H](O)[C@@H]2C(CO)=CC[C@@H]12`, the Potency entry in [1], in assay [2], in assay [3], in assay [8], in assay [10] and in assay [11] was “inactive” each time. The Potency entry in [12] was “inactive”.
